Experimental findings from PubChem BioAssay (NCATS) are described below.

For assay [1], the target named is Cellular tumor antigen p53 (Homo sapiens) (UniProt P04637). In words: Primary qHTS for small molecule compounds that upregulate eGFP-tagged delta133p53alpha (in N-terminal) cells. (AID 2060322).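 Note: series mostly up to about 56 µM; 0% = DMSO vehicle and 100% = reference activator; nearly all actives have a fitted effect of over 75% in size.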 To be noted: NCI-H358 eGFP-delta133p53alpha fluorescence, 24 h; activation: active compounds read high. Put shortly:
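NCI-H358 cells pre-induced 24 h with 10 ng/ml doxycycline to express N-terminal eGFP-delta133p53alpha, then dosed 24 h at 37C without doxycycline; fixed, Hoechst-stained, GFP intensity by laser scanning cytometry, normalized to DMSO (0%) and 57.5 uM 5-azacytidine (100%).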

For assay [2] the target is unchanged. In words: Primary qHTS for small molecule compounds that upregulate eGFP-tagged delta133p53alpha (in C-terminal) cells. (AID 2060324). Note: potency is the fitted concentration of half-maximal effect. Put shortly: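 NCI-H358 cells with doxycycline-inducible D133p53a-eGFP (C-terminal tag), pre-induced 24 h with 100 ng/ml doxycycline, plated 800/well in doxycycline-free medium and treated 24 h at 37 °C with compound titrations. Cells were then fixed and Hoechst-stained, and GFP intensity was read by laser scanning cytometry.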
A general note: qHTS replaces the single test concentration by a dilution series.

Assay [3] addresses Aldehyde dehydrogenase, mitochondrial (Homo sapiens) (UniProt P05091). Kind of assay: qHTS for Inhibitors of the Aldehyde Dehydrogenase Family (ALDH2) Validation screens (AID 2061302; active = well fitted inhibition curve with a large enough effect; title and protocol of this record describe different tests; note: potency is the fitted concentration of half-maximal effect).
In assay [4] the target is Retinaldehyde dehydrogenase 3 (Homo sapiens) (UniProt P47895). In words: qHTS for Inhibitors of the Aldehyde Dehydrogenase Family (ALDH1A3) Validation screen (AID 2061312). Note: % is set by controls: 0 for no effect and ±100 for the full control effect; nearly all actives have a fitted effect of over 45% in size.
Assay [5] concerns the target Aldehyde dehydrogenase, mitochondrial (Homo sapiens) (UniProt P05091). Kind of assay: qHTS for Inhibitors of the Aldehyde Dehydrogenase Family (ALDH2) Primary screen (AID 2061308).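 Note: plate controls were vehicle for no effect and reference inhibitor for full effect; nearly all actives have a fitted effect of over 55% in size.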
The target of assay [6] is Retinaldehyde dehydrogenase 3 (Homo sapiens) (UniProt P47895). Kind of assay: qHTS for Inhibitors of the Aldehyde Dehydrogenase Family (ALDH1A3) Primary screen (AID 2061315).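 Note: plate controls were DMSO vehicle for no effect and reference inhibitor for full effect.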
Assay [7] has as its target Aldehyde dehydrogenase, mitochondrial (Homo sapiens) (UniProt P05091). Kind of assay: qHTS for Inhibitors of the Aldehyde Dehydrogenase Family (ALDH2) Confirmatory screens (AID 2061303; active = well fitted inhibition curve with a large enough effect; title and protocol of this record describe different tests; note: nearly all actives have a fitted effect of over 45% in size; note: potency is the fitted concentration of half-maximal effect).
A short description of assay [8]: qHTS for Inhibitors of the Aldehyde Dehydrogenase Family (ALDH1A2, ALDH1A3, ALDH2, ALDH3A1) (AID 2061307). Note: test system not described further here; potency is the fitted concentration of half-maximal effect; nearly all actives have a fitted effect of over 50% in size.
For assay [9], the target named is Aldehyde dehydrogenase 1A1 (Homo sapiens) (UniProt P00352). Kind of assay: qHTS for Inhibitors of the Aldehyde Dehydrogenase Family (ALDH1A1) Confirmatory screens (AID 2061316). Note: potency is the fitted concentration of half-maximal effect; nearly all actives have a fitted effect of over 65% in size.

Where “and” joins values, the source holds several entries; their conditions need not be identical. Equal values may be shown once. Results filed as inconclusive are left out. Unmarked numbers belong to inactive results. Calls of active or inactive are those of the source. Unless noted, calls come from the whole dose curve; as a rule, active = well fitted curve in the direction sought with a large enough effect; inconclusive = small, poorly fitted or top-dose-only effect, or another doubt; inactive = no such curve, though single readings can be large; an effect the other way counts as inactive or inconclusive.

Sequence of Cellular tumor antigen p53 (Homo sapiens) (P04637 whole entry, looked up): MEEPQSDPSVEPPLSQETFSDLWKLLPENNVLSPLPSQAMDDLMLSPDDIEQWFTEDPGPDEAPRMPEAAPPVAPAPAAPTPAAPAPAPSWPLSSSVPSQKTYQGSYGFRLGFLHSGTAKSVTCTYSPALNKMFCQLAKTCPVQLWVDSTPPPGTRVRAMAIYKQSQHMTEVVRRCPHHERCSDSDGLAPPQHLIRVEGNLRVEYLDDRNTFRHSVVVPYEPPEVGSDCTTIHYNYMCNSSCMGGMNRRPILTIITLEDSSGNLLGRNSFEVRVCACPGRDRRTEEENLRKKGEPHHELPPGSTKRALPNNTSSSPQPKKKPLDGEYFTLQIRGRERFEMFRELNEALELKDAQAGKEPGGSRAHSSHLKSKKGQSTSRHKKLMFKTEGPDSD

Consider `Cc1cc([C@@H]2CCCN2C)on1`, for which the activation in assay [1] was 4.82%. Besides, the Potency result in assay [2] and in assay [3] was “inactive” each time.
Regarding `NC(=NCCC[C@H](N)C(=O)O)N[N+](=O)[O-]`, the activation in [1] is -32.4%. In addition, the Potency entry in assay [2], in [3] and in assay [4] was “inactive” throughout.
Consider `COc1cc(C(O)CN)ccc1O` (stereo not drawn), for which the activation in assay [1] is -24.3%. In addition, the Potency entry in [2], in assay [3] and in assay [4] was “inactive” each time.
Take `NCC(O)c1ccc(O)cc1` (stereo not drawn): the activation in assay [1] is -4.18% and -26.8%. For the same molecule, the Potency entry in [2], in assay [3] and in [4] was “inactive” throughout.
On to `c1ccc2c(c1)[I+]c1ccccc1-2`, for which the activation in [1] is 35.2%. The Potency is 23.9 µM (active) in assay [2] and 7.08 µM (active) in [3].
As to `S=C(NC1CCCCC1)N1CCC(c2cnc[nH]2)CC1`, in [1], the activation is 5.67% and -16.8%. The Potency entry in assay [2], in assay [3], in assay [5], in [4] and in [6] was “inactive” throughout.
On to `CN1C[C@H](CNC(=O)OCc2ccccc2)C[C@@H]2c3cccc4c3c(cn4C)C[C@H]21`, for which, in [1], the activation was -6.69% and -23.9%. Besides, the Potency result in [2] and in assay [3] was “inactive” throughout.
With `NC(=O)COc1c(F)cc(SCCNS(=O)(=O)c2ccccc2)cc1F`, the activation in [1] was -8.4%. Moreover, the Potency entry in assay [2], in assay [3], in assay [7] and in assay [4] was “inactive” in each case. The results for the Potency in [8] and in [9] were 11.3 µM (active) and 14.2 µM (active), respectively.
On to `c1ccc2cc(CC3=NCCN3)ccc2c1`, for which the activation in [1] was -13.6%. The Potency entry in assay [2], in [3] and in [4] was “inactive” each time.
For `[Cl-].[Cl][Pt].[NH2-].[NH2-].c1ccncc1`, the activation in assay [1] was -12%. Moreover, the Potency result in [2] and in assay [3] was “inactive” each time.
`CN1CCC[C@@H]1Cc1c[nH]c2ccc(Nc3ncccc3[N+](=O)[O-])cc12`: the activation in assay [1] is -40.7% and 3.34%. Besides, the Potency entry in assay [2], in assay [3], in assay [5], in assay [4] and in assay [6] was “inactive” in each case.
As for `CCCN1CCC[C@H](c2cccc(O)c2)C1`, the activation in assay [1] is 4.78%. Further, the Potency entry in assay [2], in assay [3] and in assay [4] was “inactive” in each case.
Turning to `CCCN(CCC)[C@H]1CCc2c(F)ccc(O)c2C1`, the activation in [1] was 15.8%. Moreover, the Potency result in assay [2] and in [3] was “inactive” throughout.
For `CCN1C[C@@]2(COC)C3[C@@H](OC)C4[C@@H]1C3([C@@H]1C[C@]3(O)[C@H](OC(=O)c5ccccc5)[C@@H]1[C@]4(OC(C)=O)[C@@H](O)[C@@H]3OC)[C@H](OC)C[C@H]2O`, in assay [1], the activation is -12.5%. In addition, the Potency result in assay [2], in assay [3] and in [4] was “inactive” throughout.
In the case of `CCCN(CCC)C1Cc2cc(OC)c(OC)cc2C1`, in assay [1], the activation is -2.4%. For the same molecule, the Potency result in assay [2], in assay [3] and in [4] was “inactive” throughout.
As to `COc1ccc2c(c1OC)C(=O)O[C@H]2[C@@H]1c2cc3c(cc2CCN1C)OCO3`, the activation in [1] is 9.21% and -17.4%. Moreover, the Potency entry in assay [2], in assay [3] and in assay [4] was “inactive” throughout.
Turning to `c1ccc2c(N3CCNCC3)cccc2c1`, the activation in [1] was -14.7%. Besides, the Potency result in assay [2] and in assay [3] was “inactive” each time.
`NC(=O)c1ccc(OCC(O)CN2CC=C(c3ccc(F)cc3)CC2)cc1` (stereo not drawn): in [1], the activation was 5.52%. The Potency entry in assay [2] and in assay [3] was “inactive” throughout.
For the molecule `C[N+](C)(C)CC#CCOC(=O)Nc1cccc(Cl)c1`, the activation in assay [1] was 13.3%. Moreover, in [2], the Potency entry is “inactive”. Besides, the Potency is 10 µM (active) in assay [3], 10.1 µM (active) in assay [7] and 22.5 µM (active) in [9].
On to `NC1CC1c1ccccc1` (stereo not drawn), for which, in [1], the activation is -3.62% and 6.08%. The Potency result in assay [2], in assay [3] and in assay [4] was “inactive” throughout.
Take `CC(=O)[C@H]1CC[C@H]2[C@@H]3CC[C@H]4C[C@H](O)CC[C@]4(C)[C@H]3C(=O)C[C@]12C`: the activation in assay [1] was -36.8% and -33%. The Potency result in [2], in assay [3] and in assay [4] was “inactive” each time.
As to `CC(=O)NCCc1c[nH]c2ccccc12`, the activation in assay [1] is -24.3%. The Potency result in [2], in [3], in assay [5], in [4] and in assay [6] was “inactive” throughout.
Turning to `NCC(O)c1cc(O)c(O)cc1F` (stereo not drawn), the activation in [1] was -23.1%. For the same molecule, the Potency entry in assay [2], in [3] and in assay [4] was “inactive” each time.
With `C[C@H](N)Cc1cccc(C(F)(F)F)c1`, the activation in assay [1] was -17%. Also, the Potency result in assay [2], in [3] and in assay [4] was “inactive” throughout.
As for `CCS(=O)(=O)Nc1cccc(C(=C2CCCCC2)c2cnc[nH]2)c1`, in [1], the activation was -47%. The Potency result in [2], in assay [3] and in assay [4] was “inactive” in each case.
